Compound activity as filed in PubChem BioAssay.
hgDAF12 agonist = H. glycines DAF-12 receptor agonists, primary screen, cell-based, luminescence, HEK293, GAL4 fusion, UAS-luciferase. hit rate 1.8% among 370,000. HEK293 GAL4-hgDAF12 UAS-luciferase reporter, agonist luminescence; normalized to butyrate control. Nuclear hormone receptor DAF-12 (Heterodera glycines), GAL4 fusion. AID 687014, 2013. activation, % at 6.8 µM;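 active means activation above a cutoff set at the mean of all screened compounds plus 3 SD, cut at about 10% in these data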;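 further: 0% = DMSO wells and 100% = sodium butyrate wells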
ssDAF-12 act = S. stercoralis DAF-12 nuclear receptor activators, primary screen, cell-based, luminescence, HEK293, GRIP1 co-expression, lit1-tk-luc; Nuclear hormone receptor DAF-12 (Strongyloides stercoralis); HEK293 ssDAF-12/GRIP1 lit1-tk-luc reporter; % of 3 µM dafachronic acid response; activation, % at 6.8 µM; hit rate 1% among 370,000;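 active means activation above the mean over all tested compounds plus 3 SD, cut at about 0.9% in these data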;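 further: 0% = DMSO-only wells and 100% = 3 µM delta7-dafachronic acid wells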
hcDAF-12 act = H. contortus DAF-12 nuclear receptor activators, primary screen, cell-based, luminescence, HEK293, lit1-tk-luc reporter; HEK293 hcDAF-12 lit1-tk-luc reporter; 0% DMSO, 100% Δ7-dafachronic acid; activation, % at 6.8 µM; hit rate 1.4% among 370,000; AID 652067, 2013;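 active means activation above the mean of all tested compounds plus 3 SD, cut at about 5.5% in these data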;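 further: 100% = response to 3 µM Δ7-dafachronic acid high control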
DAX1 inh-1 = DAX1 (NR0B1) inhibitors on StAR promoter, primary screen, cell-based, luminescence, SF-1 (NR5A1), full-length DAX-1; AID 652010, 2013; HEK293T StAR-luciferase reporter, SF-1/DAX-1 repression relief; hit rate 1.1% among 370,000; inhibition, % at 6.8 µM;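 active means inhibition above the mean over all tested compounds plus 3 SD, cut at about 3.6% in these data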;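 further: 0% = DAX-1 cells with DMSO and 100% = cells lacking DAX-1 with DMSO; higher inhibition means more luminescence from relief of DAX-1 repression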
Wee1 stabilizer = Wee1 degradation inhibitors, primary screen, cell-based, HeLa, Wee1K328M-luciferase, luminescence; Wee1-like protein kinase (Homo sapiens), P30291; HeLa Luc-Wee1K328M stability; 100% = proteasome inhibitor MG132 effect; reporter increase, % at 5 µM; hit rate 1.2% among 220,000; AID 1321, 2008;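 active means activation above the mean of all tested compounds plus 3 SD, set per screening run, cut at about 8.8% in these data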;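 further: cells exposed to compound for 20 h before luminescence read; 0% = DMSO alone and 100% = MG132 at 30 µM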
DAX1 inh-2 = DAX1 (NR0B1) inhibitors, primary screen, cell-based, HEK293, Gal4-DAX1, luciferase luminescence; AID 504766, 2011; inhibition, % at 6.75 µM; hit rate 0.99% among 340,000; Nuclear receptor subfamily 0 group B member 1 (Homo sapiens), P51843; HEK293 Gal4-DAX1 luciferase reporter;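 active means inhibition above the mean over all tested compounds plus 3 SD, cut at about 4.2% in these data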;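 further: 0% = DAX1-transfected cells with DMSO and 100% = empty-vector control cells with DMSO; inhibition shows as a rise in luminescence from relieved DAX1 repression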
LXRb hcDAF ctr = LXR agonists, Gal4 luciferase reporter, confirmation, counter-screen for hcDAF-12 agonist project, cell-based, luminescence, HEK293, H. contortus campaign | shares compounds with hcDAF-12 act | HEK293 Gal4-LXR tk-luc reporter, 24 h; normalized: DMSO 0%, positive control 100% | activation, % at 6.8 µM | 3,400 tested, under 10 active;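 active means mean percent activation of the reporter above a cutoff set as the average over tested compounds plus their standard deviation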
Target sequence (P55055 whole entry, looked up, the tested form may be a part): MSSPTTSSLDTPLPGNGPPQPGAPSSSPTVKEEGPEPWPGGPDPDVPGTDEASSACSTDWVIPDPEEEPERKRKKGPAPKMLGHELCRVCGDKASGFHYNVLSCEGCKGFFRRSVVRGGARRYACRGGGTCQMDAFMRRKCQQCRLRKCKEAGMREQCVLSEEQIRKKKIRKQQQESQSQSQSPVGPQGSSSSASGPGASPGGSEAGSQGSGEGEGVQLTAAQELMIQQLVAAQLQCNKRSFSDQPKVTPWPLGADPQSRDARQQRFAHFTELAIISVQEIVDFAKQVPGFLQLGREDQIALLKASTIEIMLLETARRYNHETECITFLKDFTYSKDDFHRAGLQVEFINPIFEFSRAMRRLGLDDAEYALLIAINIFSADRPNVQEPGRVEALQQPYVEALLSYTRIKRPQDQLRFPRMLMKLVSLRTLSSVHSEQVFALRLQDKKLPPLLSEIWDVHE
hcDAF12 ag = H. contortus DAF-12 receptor agonists, confirmation, cell-based, luminescence, HEK293, lit1-tk-luc, triplicate; shares compounds with hcDAF-12 act; activation, % at 6.8 µM; AID 743032, 2013; hit rate 61% among 3,400; HEK293 hcDAF-12 lit1-tk-luc reporter; % of Δ7-dafachronic acid response;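 active means mean activation across triplicate tests above the threshold derived from the earlier primary screen, cut at about 5.5% in these data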;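 further: 0% = DMSO only wells and 100% = 3 µM Δ7-dafachronic acid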
Starred values were filed as active, the others as inactive; . = no result given. An excerpt weighted towards active compounds, which were near 4.6% of everything screened.

SMILES | hgDAF12 agonist | ssDAF-12 act | hcDAF-12 act | DAX1 inh-1 | Wee1 stabilizer | DAX1 inh-2 | LXRb hcDAF ctr | hcDAF12 ag
COc1ccc(CN2CCN(C(=O)c3c(-c4ccccc4)noc3C)CC2)cc1F | 2 | 0 | -2 | -3 | . | -1 | . | .
Cc1ccccc1NCc1nc2ccccc2n1C | 10 | 1.0* | 8.4* | 3 | . | 3 | 1 | 6.2*
COC(=O)c1ccc(OCC(=O)c2ccccc2)cc1 | 11* | 1.3* | 9.0* | 2 | 4 | 3 | 1 | 5
OCCCNc1ncnc2c1cnn2-c1ccc(Cl)cc1 | 9 | 0 | 7.4* | 2 | . | 0 | 1 | 4
O=C(N/N=C/c1cccc2cccnc12)c1ccccc1O | -10 | -1 | -2 | -2 | -2 | -4 | . | .
O=P1(O)C=C(c2ccccc2)OC(c2ccccc2)=C1 | 8 | 1.4* | 9.9* | 1 | 3 | 0 | 1 | 11*
O=C(Nc1ccccc1C(=O)NCCc1ccc(O)cc1)c1ccco1 | -1 | -1 | -2 | -1 | . | -2 | . | .
O=C(Nc1ccc(C(=O)NCCCN2CCN(c3ccc(F)cc3)CC2)cc1)C1=CSCCO1 | -2 | -2 | -3 | 0 | . | 0 | . | .
COCCOC(=O)C1=C(C)NC(C)=C(C(=O)OCCOC)C1/C=C/c1ccccc1OC | -5 | -2 | -1 | 0 | 1 | 1 | . | .
COc1ccc(C(=O)C[n+]2ccc3ccccc3c2C)cc1 | 9 | 1.8* | 13* | 1 | 4 | 8.6* | 1 | 14*
CN=c1scc(C)n1/N=C/c1ccc(O)cc1O | 6 | 1 | 7.6* | 3.6* | 6 | -2 | 2 | 6.6*
CC(C)N1CCCC(C)(C(=O)Nc2nc3ccccc3[nH]2)C1 (centres undefined) | -1 | -2 | -1 | 0 | . | . | . | .
N/C(=N\OC(=O)c1ccc(Cl)cc1[N+](=O)[O-])c1ccccn1 | 12* | 0 | 8.6* | 1 | . | 3 | 1 | 2
Cc1ccccc1CNC(=O)Cc1ccccc1[N+](=O)[O-] | 5 | 1 | 4 | 2 | 5 | 1 | . | .
Cc1csc(NC(=O)c2ccc(OCC3CCCO3)cc2)n1 (centres undefined) | 13* | 0 | 6.7* | 4.3* | -3 | -1 | 1 | 4
O=C(CC(Nc1cccc(Cl)c1Cl)C(=O)OCC(=O)c1cccs1)c1ccccc1 (centres undefined) | 3 | 0 | 7.4* | 0 | 2 | 1 | 0 | 3
Cn1cc(C(=O)Nc2ccccn2)c(=O)c2ccccc21 | 5 | 1.7* | 7.0* | 0 | . | 3 | 1 | 12*
O=C(CSc1ccccn1)Nc1ccc2c(c1)OCCO2 | 10 | 0 | 2 | 1 | -1 | 4 | . | .
Cc1ccc(Cl)c(OCC(=O)Nc2cccnc2)c1 | 8 | 0 | 2 | 3 | . | 1 | . | .
CC1CCCC(=NNc2ccc3ccccc3n2)C1 (centres undefined) | 3 | 0 | 6.7* | 1 | . | 3 | 0 | 3
COC(=O)C1CN(Cc2ccc(Cl)cc2)CCS(=O)(=O)N1Cc1cn(Cc2ccc(C)cc2)nn1 (centres undefined) | 1 | -1 | -4 | 0 | . | . | . | .
